From PubChem BioAssay (NCI)
About 83,000 compounds went through this panel and 20% of them were active in at least one assay; those are over-represented in the sample as a whole.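 Single-concentration screen, 48 h exposure, 96-well plates. Endpoint: percent growth. Below 10 = active.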 Values without a mark were called inactive. Calls of active or inactive are those of the source.

Key:
Experiment in all cases: NCI-60 one-dose screen, 48 h (100 = growth as untreated, 0 = no growth, -100 = all killed)
Details in all cases: 10 µM unless noted
[1] = tested on: SK-MEL-2 melanoma
[2] = tested on: EKVX NSCLC
[3] = tested on: SN12C renal
[4] = tested on: UO-31 renal
[5] = tested on: TK-10 renal
[6] = tested on: ACHN renal
[7] = tested on: A498 renal
[8] = tested on: CCRF-CEM leukemia
[9] = tested on: MOLT-4 leukemia
[10] = tested on: CAKI-1 renal

| Structure (SMILES) | growth [1] [%] | growth [2] | growth [3] | growth [4] | growth [5] | growth [6] | growth [7] | growth [8] | growth [9] | growth [10] |
| --- | --- | --- | --- | --- | --- | --- | --- | --- | --- | --- |
| O=c1[nH]c2ccccc2cc1COc1ccc(Nc2nccc(-c3ccc(Cl)cc3)n2)cc1 | 99.6 | 104% | 100% | 98.7% | 111% | 84.9% | 118% | 103% | 102% |  |
| Cc1ccc(N=Nc2c(N)nn3c(-c4cc5cc(Br)ccc5oc4=O)ccnc23)cc1 | 108 | 72.2% | 35.6% | 79.8% | 81.9% | 54.4% | 51.9% | 99.8% | 98.6% |  |
| Nc1cc2ccccc2c(=O)n1NC(=O)c1ccccc1 | 105 | 87.6% | 100% | 58.3% | 127% | 93.4% | 145% | 98.9% | 93.9% |  |
| N#Cc1cc(-c2ccc3ncnc(N4CCc5cc(F)c(Cl)cc54)c3c2)cnc1N |  | 24.6% | 26.8% | 19.4% | 29.9% | 26.6% | -0.0443% (active) | 45.1% | 7.69% (active) |  |
| CCOC(=O)/C(F)=C/C1CC1CCc1ccc(OCC)cc1 (configuration not stated) |  | 47.7% | 44.9% | 73.8% | 98.2% | 75.1% | 102% | 106% | 98.4% | 86.1% |
| COc1ccc(/C=C/C(=O)c2ccc(S(=O)(=O)NCCNc3nc(N(C)C)nc(N4CCOCC4)n3)cc2)cc1 |  | 81.1% | 91.6% | 74.5% | 114% | 104% | 89.2% | 80% | 34.7% | 73.2% |
| COc1cc2cc(C(=O)N3C[C@@H](CCl)c4c3cc(OC(=O)N(C)CCSSCCN3CCOCC3)c3ccccc43)[nH]c2c(OC)c1OC |  | -40.1% (active) | -48.4% (active) | -28.2% (active) | -40% (active) | -18.9% (active) | -15.9% (active) | -15.9% (active) | -18.2% (active) | -45.3% (active) |
| N#CC1=C(c2ccco2)Nc2c(c(-c3ccccc3)nn2-c2ccccc2)C12C(=O)Nc1ccc(Br)cc12 (configuration not stated) |  | 56.2% | 5.11% (active) | 59.8% | 65.9% | 49.3% | 124% | 35.5% | 36.2% | 55.9% |
| Cc1ccc(C(=O)Nc2cc(-n3ccnc3C)cc(C(F)(F)F)c2)cc1C#Cc1cnc2cccnn12 |  | 3.81% (active) | -8.57% (active) | 0.162% (active) | 11.6% | -6.55% (active) | -18.4% (active) | 5.01% (active) | 4.23% (active) | -41.4% (active) |
| COc1ccc(-n2c(NC(=O)N3CCN(C)CC3)c(C#N)c3ccccc32)cc1 |  | 12.3% | 23% | -15.6% (active) | 12.4% | 21.9% | 139% | 60.5% | 43.9% | 15% |
| O=C(NN1C(=O)/C(=C/C=C/c2ccc([N+](=O)[O-])o2)SC1=S)c1ccc([N+](=O)[O-])cc1 |  | -97.8% (active) | -99.9% (active) | -100% (active) | -98% (active) | -100% (active) | -95.8% (active) | -37.2% (active) | -3.98% (active) | -100% (active) |
| CN1C(=O)C(O)(CC(=O)c2cc3ccccc3oc2=O)c2ccccc21 (configuration not stated) |  | 90.1% | 88.8% | 57.3% | 116% | 98.1% | 162% | 92% | 83.4% | 86.1% |
| COc1ccc(NC(=O)CSc2nnc(-c3ccc(-c4nc5ccccc5[nH]4)cc3)o2)cc1 |  | 53.2% | 31% | 97.7% | 96.8% | 35.4% | 147% | 50.7% | 35.9% | 41.5% |
| COC(=O)c1c(C(=O)OC)c2c3ccccc3c3ccccc3n2c1C(=O)C(F)(F)F |  | 98.2% | 92.7% | 65.9% | 113% | 93.7% | 138% | 98.2% | 117% | 64.8% |
| O=C(N/N=C/c1ccc(B(O)O)s1)c1[nH]c2ccc(Br)cc2c1-c1ccccc1 |  | -98.8% (active) | -79.4% (active) | -76.3% (active) | -93.2% (active) | -100% (active) | -88.3% (active) | -16.5% (active) | -8% (active) | -59.8% (active) |
| CCCCNc1ccc2c3c(cccc13)C(=O)N(c1cccc(-c3nn(-c4ccccc4)cc3-c3nc4ccccc4s3)c1)C2=O |  | 96.4% | 101% | 70.4% | 110% | 96.3% | 131% | 105% | 113% |  |
| COc1cc(NC(=O)CSc2nnc(-c3ccc(-c4nc5ccc(Cl)cc5[nH]4)cc3)o2)cc(OC)c1OC |  | 81.1% | 46.6% | 64% | 93.9% | 74.9% | 137% | 15% | 34.2% | 68.3% |
| COc1ccc(N=Nc2c(N)nn3c(N)c(C#N)c(-c4ccc(F)cc4)nc23)cc1 |  | 72.6% | 61.3% | 50.6% | 66.7% | 53.5% | 155% | 86.7% | 77.6% | 58.6% |
| Cc1ccc(C(=O)Nc2cc(-n3cnc(F)c3)cc(C(F)(F)F)c2)cc1C#Cc1cnc2cccnn12 |  | 74.2% | 45.6% | 39.9% | 83.2% | 59.4% | 103% | 29% | 44.7% | 63.1% |
| NC(=O)c1ccc(-c2ccc3ncnc(N4CCc5cc(F)c(Cl)cc54)c3c2)cn1 |  | 19.5% | 61.9% | 33.1% | 28.2% | 30.3% | 74.7% | 44.2% | 18.4% | 31.1% |
| Cc1ccc(C2CC(c3ccc(NC(=S)Nc4ccccc4)cc3)=NN2c2ccc(S(N)(=O)=O)cc2)cc1 (configuration not stated) |  | 9.1% (active) | 28.3% | 3.53% (active) | 21.6% | -33.2% (active) | 76.4% | 14.5% | 25.8% | -10.6% (active) |
| Oc1ccc(Cl)c(Nc2nc(SCCN3CCOCC3)nc3c2cnn3CC(Cl)c2ccc(Br)cc2)c1 (configuration not stated) |  | 37% | 35% | 14% | 36.1% | 12.9% | 63.4% | 3.42% (active) | -24% (active) | 21.2% |
| Cc1ccc(Cl)cc1NC(=O)Nc1nc2ccc([N+](=O)[O-])cc2s1 |  | -0.784% (active) | -25.7% (active) | -16.3% (active) | 2.13% (active) | -19.8% (active) | -21.7% (active) | 3.14% (active) | 6.23% (active) | -26% (active) |
| O=C(CSc1nnc(-c2ccc(-c3nc4ccccc4[nH]3)cc2)o1)Nc1ccc(Cl)cc1 |  | 16.2% | 19.6% | 57.8% | 59.5% | -86.8% (active) | 132% | 32.5% | 6.05% (active) | 17.1% |
| COc1ccc(-c2nc3ccc(-c4nnc(SCC(=O)Nc5ccc(/C(C)=N\O)cc5)o4)cc3[nH]2)cc1 |  | 95.3% | 80.1% | 87.5% | 111% | 85.9% | 166% | 55.6% | 55.9% | 96.1% |
| COc1cc(C2C(C(=O)OCc3ccccc3)=C(C)Nc3nc4ccccc4n32)cc(OC)c1OC (configuration not stated) |  | 36.8% | 37.1% | 1.37% (active) | 34.6% | -4.94% (active) | -22.7% (active) | 41.7% | 33.2% | 6.89% (active) |
